Assay results published in PubChem BioAssay (EPA / NIEHS).
Results filed as inconclusive are left out. Activity calls are given as the source filed them. How the source made its calls, unless noted: active means hit-call score of the fitted dose curve at least 0.9, where 1 is the maximum; inconclusive means response in the unintended direction; inactive means score below 0.9.

How the values were obtained:
[1] = molecular target: Estrogen-related receptor gamma (Homo sapiens) (UniProt P62508); experiment: ATG_ERRg_TRANS: Attagene TRANS-FACTORIAL HepG2 Assay for human Estrogen-Related Receptor gamma (ERRg) (AID 2282977); details: HepG2 Attagene TRANS reporter, ERRg transactivation;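 further: hits increase reporter signal over DMSO so potencies reflect activators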
How it was run: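 Exogenous NR-Gal4 chimera activity measured as reporter transcript induction after 24 h in transiently transfected HepG2 cells. RNA reverse-transcribed, PCR-amplified, 6-FAM-labelled and resolved by capillary electrophoresis; increase over DMSO baseline.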

[2] = molecular target: Glucocorticoid receptor (Homo sapiens) (UniProt P04150); experiment: ATG_GR_TRANS: Attagene TRANS-FACTORIAL HepG2 Assay for human Glucocorticoid Receptor (GR) (AID 2282978); details: HepG2 Attagene TRANS GR reporter, mRNA transcription;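 further: activators score as hits since higher reporter transcript over DMSO is fitted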
How it was run: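 Fluorescent capillary-electrophoresis quantitation of reporter mRNA is the readout, taken 24 h after dosing human HepG2 cells carrying transiently transfected GAL4-UAS reporter units activated by chimeric NR-GAL4 fusions; activity scored as induction over DMSO.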

[3] = molecular target: Oxysterols receptor LXR-alpha (Homo sapiens) (UniProt Q13133); experiment: ATG_LXRa_TRANS: Attagene TRANS-FACTORIAL HepG2 Assay for human Liver X Receptor alpha (LXRa) (AID 2282980); details: HepG2 Attagene TRANS reporter, LXRa transactivation
How it was run: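 Transient HepG2 transfectants, 24 h dosing, RT-PCR/CE mRNA reporter quantitation; gain-of-signal vs DMSO.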

[4] = molecular target: Hepatocyte nuclear factor 4-alpha (Homo sapiens) (UniProt P41235); experiment: ATG_HNF4a_TRANS: Attagene TRANS-FACTORIAL HepG2 Assay for human Hepatocyte Nuclear Factor 4 alpha (HNF4a) (AID 2282982); details: HepG2 HNF4a transactivation reporter, mRNA readout
How it was run: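 Endpoint reflects transcriptional activation of a GAL4-UAS reporter by an HNF4a-GAL4 chimera in transfected HepG2 cells, 24 h post-dosing. Fluorescence from RT-PCR products separated by capillary electrophoresis; DMSO baseline.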

[5] = ATG_M_06_TRANS: Attagene TRANS-FACTORIAL HepG2 Assay for M06 Transcription Factor (Internal Marker) (AID 2282983); details: HepG2 Attagene TRANS M06 internal marker reporter
How it was run: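 Human liver HepG2 cells bearing transiently transfected chimeric NR-GAL4 reporter units were treated with chemicals for 24 h. Total RNA was reverse-transcribed, reporter sequences amplified and labelled, then quantified by capillary electrophoresis. Activity was fitted upward relative to DMSO.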

[6] = ATG_M_32_TRANS: Attagene TRANS-FACTORIAL HepG2 Assay for M32 Transcription Factor (Internal Marker) (AID 2282984); details: HepG2 Attagene TRANS M32 internal marker reporter
How it was run: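 Internal-marker readout from a multiplexed transcription reporter panel. HepG2 cells were transfected with GAL4-UAS reporter units, treated 24 hours, and reporter transcript levels determined by fluorescence after RT-PCR and capillary separation.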

[7] = molecular target: Nuclear receptor subfamily 4 group A member 2 (Homo sapiens) (UniProt P43354); experiment: ATG_NURR1_TRANS: Attagene TRANS-FACTORIAL HepG2 Assay for human Nuclear Receptor Related Protein 1 (NURR1) (AID 2282985); details: HepG2 Attagene TRANS reporter, mRNA readout
How it was run: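 Endpoint: reporter mRNA increase relative to DMSO. HepG2 cells transfected with reporter units, treated 24 h; RNA processed by RT-PCR, labelling, HpaI digestion and capillary electrophoresis.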

[8] = molecular target: Transcriptional activator Myb (Homo sapiens) (UniProt P10242); experiment: ATG_Myb_CIS: Attagene CIS-FACTORIAL HepG2 Assay for human Myeloblastosis (Myb) Proto-Oncogene Transcription Factor (AID 2282986; active means hit-call score of the fitted dose curve at least 0.9, where 1 is the maximum; inactive means score below 0.9); details: HepG2 Attagene CIS-FACTORIAL Myb reporter transcription; actives raise or lower the signal
How it was run: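 Reporter transcript levels, quantified by fluorescent RT-PCR and capillary electrophoresis, serve as the read-out. Transfected HepG2 cells carrying cis-promoter reporter units are dosed for 24 hours, and curves are fitted bidirectionally against DMSO controls.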

[9] = molecular target: Bile acid receptor (Homo sapiens) (UniProt Q96RI1); experiment: ATG_FXR_TRANS: Attagene TRANS-FACTORIAL HepG2 Assay for Farnesoid X Receptor (FXR) (AID 2282979); details: HepG2 Attagene TRANS FXR-GAL4 reporter transcription;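 further: hits raise reporter mRNA above DMSO so AC50 marks FXR activation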
How it was run: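 Chimeric FXR-GAL4 activity in transiently transfected human HepG2 liver cells is scored as induction of reporter mRNA after 24 h of dosing. Detection uses RT-PCR with fluorescent labelling and capillary electrophoresis, with DMSO serving as baseline.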

[10] = molecular target: Oxysterols receptor LXR-beta (Homo sapiens) (UniProt P55055); experiment: ATG_LXRb_TRANS: Attagene TRANS-FACTORIAL HepG2 Assay for human Liver X Receptor beta (LXRb) (AID 2282981); details: HepG2 Attagene TRANS GAL4-LXRb reporter, mRNA
How it was run: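 Multiplexed reporter assay, HepG2, 24 h dosing. Fluorescence of labelled RT-PCR products after capillary electrophoresis gives transcript level; positive fitting direction relative to DMSO.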

Measured: AC50

Sequence of Nuclear receptor subfamily 4 group A member 2 (Homo sapiens) (P43354 whole entry, looked up): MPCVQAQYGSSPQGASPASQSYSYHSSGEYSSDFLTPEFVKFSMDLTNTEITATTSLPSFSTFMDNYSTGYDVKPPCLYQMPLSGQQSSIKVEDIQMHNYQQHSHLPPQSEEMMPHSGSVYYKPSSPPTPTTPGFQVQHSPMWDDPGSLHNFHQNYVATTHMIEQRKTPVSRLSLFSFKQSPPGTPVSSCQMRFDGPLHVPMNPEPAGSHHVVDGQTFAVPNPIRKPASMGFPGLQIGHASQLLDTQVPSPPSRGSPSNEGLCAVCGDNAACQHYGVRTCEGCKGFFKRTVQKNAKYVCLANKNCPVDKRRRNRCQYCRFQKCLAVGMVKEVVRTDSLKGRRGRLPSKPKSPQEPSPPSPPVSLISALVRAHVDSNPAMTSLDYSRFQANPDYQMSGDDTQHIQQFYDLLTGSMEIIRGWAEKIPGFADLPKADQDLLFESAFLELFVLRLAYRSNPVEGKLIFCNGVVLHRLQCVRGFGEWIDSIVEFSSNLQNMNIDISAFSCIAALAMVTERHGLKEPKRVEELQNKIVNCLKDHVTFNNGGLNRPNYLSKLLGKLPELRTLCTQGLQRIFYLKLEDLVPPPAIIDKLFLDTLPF
Sequence of Glucocorticoid receptor (Homo sapiens) (P04150 whole entry, looked up, the tested form may be a part): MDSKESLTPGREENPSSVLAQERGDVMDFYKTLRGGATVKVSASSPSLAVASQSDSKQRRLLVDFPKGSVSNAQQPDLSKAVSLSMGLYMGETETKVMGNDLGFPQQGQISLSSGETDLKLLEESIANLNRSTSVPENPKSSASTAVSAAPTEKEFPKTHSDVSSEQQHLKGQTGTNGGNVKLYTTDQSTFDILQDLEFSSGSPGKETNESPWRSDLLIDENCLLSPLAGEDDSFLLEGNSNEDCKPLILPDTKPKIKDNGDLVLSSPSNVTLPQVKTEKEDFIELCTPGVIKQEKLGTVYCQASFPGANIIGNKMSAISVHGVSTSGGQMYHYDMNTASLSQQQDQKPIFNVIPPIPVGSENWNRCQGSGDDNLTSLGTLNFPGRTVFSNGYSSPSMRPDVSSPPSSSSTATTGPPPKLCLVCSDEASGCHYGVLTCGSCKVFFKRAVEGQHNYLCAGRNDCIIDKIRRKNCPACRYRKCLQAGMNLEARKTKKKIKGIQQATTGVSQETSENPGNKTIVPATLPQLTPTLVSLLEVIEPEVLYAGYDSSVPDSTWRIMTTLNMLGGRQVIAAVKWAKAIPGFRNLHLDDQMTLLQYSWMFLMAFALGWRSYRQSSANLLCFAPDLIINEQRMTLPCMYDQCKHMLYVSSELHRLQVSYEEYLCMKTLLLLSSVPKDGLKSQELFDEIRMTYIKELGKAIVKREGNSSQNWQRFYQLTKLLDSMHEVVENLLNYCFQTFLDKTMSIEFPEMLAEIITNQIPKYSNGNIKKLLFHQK
Sequence of Hepatocyte nuclear factor 4-alpha (Homo sapiens) (P41235 whole entry, looked up, the tested form may be a part): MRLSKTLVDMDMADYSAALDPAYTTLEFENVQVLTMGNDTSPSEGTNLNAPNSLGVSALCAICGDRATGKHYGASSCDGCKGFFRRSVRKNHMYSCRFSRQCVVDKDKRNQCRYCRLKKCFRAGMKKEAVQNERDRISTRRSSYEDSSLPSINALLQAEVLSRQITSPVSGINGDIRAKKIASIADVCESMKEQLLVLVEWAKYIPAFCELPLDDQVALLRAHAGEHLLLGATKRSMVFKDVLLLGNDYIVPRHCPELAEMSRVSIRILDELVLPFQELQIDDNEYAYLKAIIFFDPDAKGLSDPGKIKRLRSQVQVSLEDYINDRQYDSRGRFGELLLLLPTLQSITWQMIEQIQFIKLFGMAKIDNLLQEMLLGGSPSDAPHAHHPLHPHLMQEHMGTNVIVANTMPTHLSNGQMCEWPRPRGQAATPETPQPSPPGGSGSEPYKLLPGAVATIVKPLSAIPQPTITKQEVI
Sequence of Bile acid receptor (Homo sapiens) (Q96RI1 whole entry, looked up, the tested form may be a part): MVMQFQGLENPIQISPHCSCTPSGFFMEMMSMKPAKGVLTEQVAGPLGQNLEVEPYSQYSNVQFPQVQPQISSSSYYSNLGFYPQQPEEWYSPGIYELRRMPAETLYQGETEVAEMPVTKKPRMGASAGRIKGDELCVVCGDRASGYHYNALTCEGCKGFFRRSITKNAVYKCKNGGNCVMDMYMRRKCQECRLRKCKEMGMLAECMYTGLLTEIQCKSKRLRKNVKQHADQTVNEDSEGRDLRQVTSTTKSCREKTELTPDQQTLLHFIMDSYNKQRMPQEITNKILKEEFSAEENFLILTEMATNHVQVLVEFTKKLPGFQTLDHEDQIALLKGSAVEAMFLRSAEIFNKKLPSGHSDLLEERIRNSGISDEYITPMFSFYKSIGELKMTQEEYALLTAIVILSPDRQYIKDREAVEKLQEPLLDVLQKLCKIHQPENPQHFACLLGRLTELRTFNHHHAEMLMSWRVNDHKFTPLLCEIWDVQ
Sequence of Oxysterols receptor LXR-beta (Homo sapiens) (P55055 whole entry, looked up, the tested form may be a part): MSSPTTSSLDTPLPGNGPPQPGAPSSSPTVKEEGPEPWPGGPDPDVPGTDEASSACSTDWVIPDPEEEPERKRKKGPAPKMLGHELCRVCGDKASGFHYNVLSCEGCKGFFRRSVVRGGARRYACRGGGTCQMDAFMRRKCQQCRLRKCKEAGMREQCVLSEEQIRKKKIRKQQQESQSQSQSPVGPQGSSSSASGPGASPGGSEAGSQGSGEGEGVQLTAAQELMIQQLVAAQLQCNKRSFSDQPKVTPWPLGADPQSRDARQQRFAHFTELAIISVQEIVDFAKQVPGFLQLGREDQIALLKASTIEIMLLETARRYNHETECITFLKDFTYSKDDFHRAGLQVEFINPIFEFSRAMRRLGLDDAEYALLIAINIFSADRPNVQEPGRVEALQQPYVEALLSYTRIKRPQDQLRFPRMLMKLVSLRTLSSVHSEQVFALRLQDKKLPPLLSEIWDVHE
Sequence of Estrogen-related receptor gamma (Homo sapiens) (P62508 whole entry, looked up, the tested form may be a part): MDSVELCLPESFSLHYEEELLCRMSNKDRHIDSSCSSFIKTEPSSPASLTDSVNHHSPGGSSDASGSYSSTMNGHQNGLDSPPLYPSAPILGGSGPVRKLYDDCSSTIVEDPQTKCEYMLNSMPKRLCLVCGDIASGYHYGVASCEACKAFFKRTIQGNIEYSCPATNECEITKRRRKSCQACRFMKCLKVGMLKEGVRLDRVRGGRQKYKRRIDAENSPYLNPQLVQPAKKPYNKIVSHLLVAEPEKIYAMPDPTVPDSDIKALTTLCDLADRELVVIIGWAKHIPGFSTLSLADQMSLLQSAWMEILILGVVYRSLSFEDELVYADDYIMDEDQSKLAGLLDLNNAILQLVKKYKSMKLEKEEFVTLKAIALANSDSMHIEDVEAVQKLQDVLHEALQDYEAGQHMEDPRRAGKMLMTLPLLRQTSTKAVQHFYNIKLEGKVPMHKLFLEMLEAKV
Sequence of Oxysterols receptor LXR-alpha (Homo sapiens) (Q13133 whole entry, looked up): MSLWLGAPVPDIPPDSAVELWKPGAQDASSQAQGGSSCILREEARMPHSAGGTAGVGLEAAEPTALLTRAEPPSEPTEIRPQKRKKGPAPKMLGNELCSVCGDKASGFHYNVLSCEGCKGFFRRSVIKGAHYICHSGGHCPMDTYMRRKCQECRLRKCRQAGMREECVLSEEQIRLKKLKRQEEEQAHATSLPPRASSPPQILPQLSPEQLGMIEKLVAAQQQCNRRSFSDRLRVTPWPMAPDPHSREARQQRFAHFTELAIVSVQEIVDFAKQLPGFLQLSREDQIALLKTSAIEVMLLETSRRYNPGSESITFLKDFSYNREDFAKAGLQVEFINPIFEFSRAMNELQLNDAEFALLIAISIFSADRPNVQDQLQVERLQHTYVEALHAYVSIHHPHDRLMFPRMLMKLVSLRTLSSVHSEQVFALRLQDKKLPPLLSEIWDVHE
Sequence of Transcriptional activator Myb (Homo sapiens) (P10242 whole entry, looked up): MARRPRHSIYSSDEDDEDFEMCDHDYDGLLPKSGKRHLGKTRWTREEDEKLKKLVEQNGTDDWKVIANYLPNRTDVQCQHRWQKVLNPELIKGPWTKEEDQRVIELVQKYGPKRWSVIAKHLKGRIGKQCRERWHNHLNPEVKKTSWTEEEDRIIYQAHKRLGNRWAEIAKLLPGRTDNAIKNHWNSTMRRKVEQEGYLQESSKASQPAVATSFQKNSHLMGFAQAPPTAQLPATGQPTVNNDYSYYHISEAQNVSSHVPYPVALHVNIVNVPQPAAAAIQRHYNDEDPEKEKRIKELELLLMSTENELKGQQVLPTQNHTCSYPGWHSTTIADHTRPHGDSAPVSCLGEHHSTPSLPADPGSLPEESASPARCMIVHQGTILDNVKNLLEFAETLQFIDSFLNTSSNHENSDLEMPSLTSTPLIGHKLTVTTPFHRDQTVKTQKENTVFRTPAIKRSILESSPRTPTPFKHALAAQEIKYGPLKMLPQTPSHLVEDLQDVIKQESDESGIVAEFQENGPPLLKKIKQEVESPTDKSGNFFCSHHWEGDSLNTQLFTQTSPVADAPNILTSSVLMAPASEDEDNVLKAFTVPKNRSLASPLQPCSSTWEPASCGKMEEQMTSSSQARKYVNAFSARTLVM

O=S(=O)(O)c1ccc(N=Nc2c(O)ccc3cc(S(=O)(=O)O)ccc23)cc1
not listed: [9] | [10]
inactive: all other assays above

c1ccc2cc3ccccc3cc2c1
inactive: [1] | [2] | [6] | [8]

O=C(Cl)C(F)(F)C(F)(F)C(F)(F)C(=O)Cl
not listed: [7] | [10]
inactive: all other assays above

OCCOCCOCCO
inactive: [2] | [5] | [6] | [7] | [8]

O=C(O)c1cccc(C[C@@H]2COc3ccc(OCc4nc5cc(F)ccc5s4)cc3[C@@H]2O)c1
inactive: [2] | [6] | [7] | [8]

NC(=O)NN=Cc1ccc([N+](=O)[O-])o1
inactive: [2] | [4] | [5] | [7] | [8]

Cc1ncc([C@@H](CCCCCCc2ccc3c(n2)NCCC3)CC(=O)O)cn1
inactive: [9] | [3] | [4] | [6] | [7] | [8]

C=CCc1cc(S(=O)(=O)c2ccc(O)c(CC=C)c2)ccc1O
inactive: [2] | [9] | [5] | [6] | [8]

O=C1CN(N=Cc2ccc([N+](=O)[O-])o2)C(=O)N1
inactive: [2] | [5] | [6] | [8]

COc1cc2c(c(OC)c1OC)-c1ccc(OC)c(=O)cc1[C@@H](NC(C)=O)CC2
inactive: [2] | [9] | [3] | [5] | [8]

CCCCCCCC1CCC(=O)O1 (stereo unspecified)
inactive: [2] | [9] | [6] | [8]

CCCC(CCC)C(=O)O
inactive: [2] | [5] | [6] | [7] | [8]

c1ccc(C(O[C@@H]2CCCN(CCc3ccc4c(c3)OCO4)C2)c2ccccc2)cc1
inactive: [2] | [4] | [5] | [6] | [7] | [8]

O=C(O)[C@H](O)[C@@H](O)C(=O)O
inactive: [2] | [9] | [3] | [10] | [5] | [8]

Cc1ccc(S(=O)(=O)NC(=O)NN2CCCCCC2)cc1
inactive: [2] | [3] | [5] | [6] | [7] | [8]

NCC(F)(F)C(F)(F)C(F)(F)C(F)(F)F
not listed: [1] | [10]
inactive: all other assays above

COc1cc(C(C)C)c2c(c1)S(=O)(=O)N(COc1cc(=O)n3cccc(OCCN4CCCCC4)c3n1)C2=O
inactive: [2] | [4] | [6] | [7] | [8]
active: [9] 4.68 µM

CCc1cccc(CC)c1N
inactive: [2] | [4] | [5] | [7] | [8]

c1ccc2c(c1)-c1cccc3c1c-2cc1ccccc13
not listed: [1] | [9] | [10]
inactive: all other assays above

C[C@]12C=CC(=O)C=C1CC[C@H]1[C@@H]3C[C@@H](O)[C@](O)(C(=O)CO)[C@@]3(C)C[C@H](O)[C@@]12F
inactive: [3] | [4] | [5] | [7] | [8]
active: [2] 58.5 nM

CCN(CC)C(=S)SSC(=S)N(CC)CC
active: [8] 162 µM
inactive: [2] | [9] | [5] | [6]

CC[C@H](C)C(=O)O[C@H]1C[C@H](O)C=C2C=C[C@H](C)[C@H](CC[C@@H](O)C[C@@H](O)CC(=O)O)[C@H]21
inactive: [2] | [10] | [4] | [5] | [8]

CCCc1ccccc1
inactive: [2] | [4] | [5] | [7] | [8]

O=C(O)c1cccc(C(=O)O)c1
inactive: [2] | [9] | [4] | [6] | [8]

CCCCC(CC)C(=O)OCCOCCOCCOC(=O)C(CC)CCCC (stereo unspecified)
inactive: [2] | [5] | [7] | [8]

CCn1nc(C)c2c1C(=O)NCC(c1ccc(O)cc1)=N2
inactive: [2] | [4] | [5] | [6] | [7] | [8]

CCc1ccc(O)c(C(C)(C)C)c1
active: [7] 53.4 µM
inactive: [2] | [3] | [6] | [8]

CCCCCCCCN(C)C
inactive: [2] | [5] | [7] | [8]

CCCCCOC(C)=O
inactive: [2] | [5] | [6] | [7] | [8]

OC(CCl)CCl
inactive: [2] | [4] | [5] | [6] | [8]

NC(=O)N(O)[C@@H]1COc2cc(OCc3ccccc3)ccc21
not listed: [1] | [7] | [10]
inactive: all other assays above

CC(=O)c1ccccc1
inactive: [10]

c1ccc2ncccc2c1
inactive: [10]
